This is one part of a sample in which hits are shown more often than they occur.
aSyn 5UTR act – Activators working through SNCA 5'UTR binding (MLPCN); alpha-synuclein 5'UTR reporter, activators screen; activity score, % (tested at 7.5 µM), hits read low; 300,000 tested, 7.1% active; in the data active = activity score below about -60%
Numbers stand for hits; i = inactive.

SMILES	aSyn 5UTR act
O=C(O)Cc1sc(Nc2ccc(F)cc2)nc1-c1cccs1	-132.4
Cc1cc(SCC(=O)c2ccccc2)nc(C)n1	-114.7
Cc1ccc(OCC(=O)c2cc(C)n(-c3ccccc3)c2C)c([N+](=O)[O-])n1	i
CC1CCC(NC(=O)Cn2cc3c(n2)CCCC3)CC1 (stereo unspecified)	-157
COC(=O)c1ccc(COc2ccc(C(C)(C)C)cc2)o1	-166.9
Cc1cnc(NC(=O)c2cc3c(C)nn(-c4ccccc4)c3s2)s1	-66
Clc1ccc(-c2cc(COc3ccccc3)on2)cc1	-90
CCCCNC(=O)c1cc(-c2ccc(F)cc2)on1	-592
O=C(NC1CCCCC1)C(=S)NCc1ccccc1	-71.1
COc1ccc2oc(C(=O)NCCC(C)C)c(C)c2c1	-142.8
CC1CC(C)CN(C(=O)c2cc3ccccc3o2)C1 (stereo unspecified)	-70
c1ccc(CNc2ncnc3c2oc2ccccc23)nc1	-171.4
[O-][n+]1onc2c3cc(-c4ccccc4)nnc3ccc21	-99.5
COc1ccc(OCc2cc(C(=O)N3CCSCC3)no2)c(Cl)c1	-107.5
O=C1c2ccccc2C(=O)N1CCSc1ccccc1	-191
O=C(NC(=S)Nc1ccc2c(c1)C(=O)c1ccccc1C2=O)c1ccc(F)cc1	-140.7
CCSc1cnn(-c2ccccc2)c(=O)c1Cl	-92
O=C(Nc1cccc(Cl)c1)OCCOc1ccccc1	-140
COc1ccc(C/C(C)=N/NC(=S)Nc2ccccc2F)cc1	-152
O=C(CSc1nnc2ccccn12)N1CCc2ccccc2C1	-94.5
Cc1n[nH]c(=O)n1-c1ccc(OCc2ccccc2)cc1	-91
O=C(Nc1nc(-c2ccc3c(c2)OCCO3)cs1)C1CCCC1	-151
COc1ccccc1OCc1cc(C(=O)N2CCCC(OCc3cccnc3)C2)no1 (stereo unspecified)	-133.5
Nc1nc(CSC(=S)N2CCOCC2)nc(Nc2ccc(F)cc2)n1	-70
COc1cccc(C(=O)NCc2ccc(-c3nc4ccccc4s3)cc2)c1	-109
SMILES	aSyn 5UTR act
O=C(NC12CC3CC(CC(C3)C1)C2)c1ccc(-c2ccccc2Cl)o1	-220
O=C(CSc1nnc(-c2ccc(F)cc2)o1)N1CCCCC1	-88
O=C(CSc1nnc(-c2cccc(Cl)c2)o1)Nc1ccc2c(c1)OCCO2	-180
COc1ccc(C(=O)O/N=C(\N)c2ccc(Br)cc2)cc1	-174
CCCCC(=O)N1CCN(c2nc3ccc(Cl)cc3s2)CC1	-148.1
Cc1ccc2nc(NC(=O)CSCc3ccccc3)sc2c1	-79
CCn1c(C(=O)OC)cc2c1ccn2-c1ccc(F)cc1	-157
NC(=O)c1ccccc1NC(=O)c1ccc2c(c1)OCO2	-152
Cc1ccc(NC(=S)Nc2cccc3cnccc23)cc1	-102
Nc1c(C(=O)Nc2ccccc2Cl)nnn1-c1ccc2c(c1)OCCO2	-216
Cc1ccc(-c2nc(NCCN3CCOCC3)c3ccccc3n2)cc1	-137.6
O=C(NC1CC1)c1ccc2c(Cl)c3c(nc2c1)CCCC3	-87
COc1ccc(C2OC(=O)CC2C(=O)NCc2ccc(Cl)cc2)cc1OC (stereo unspecified)	-77.8
Cc1cccc(-n2cnc(C(=O)N/N=C/c3ccccc3)c2)n1	-78
CCCSc1ccc2nc(-c3ccccc3)cn2c1	i
O=C(CCN1C(=O)/C(=C\c2ccccc2F)SC1=S)N1CCCCC1	-116.7
O=C(/C=C/c1ccc(Cl)cc1Cl)c1ccc[nH]1	-139
COC(=O)c1ccc(Nc2nc3ccc(C)cc3n3cnnc23)cc1	-97.7
Cc1ccc(CSc2ccc(-c3ccco3)nn2)cc1	-141.5
COC(=O)c1ccc(CO/N=C2\CCCc3nonc32)cc1	-122.1
CCOC(=O)c1ccc(NC(=S)Nc2ccc(Br)cc2N)cc1	-114.0
COc1ccc(Cl)cc1C(=O)Nc1ccc(Br)c(C)n1	-78
OCCOCCNc1ncnc2c1cnn2-c1ccc(Cl)cc1	-93
O=C(Nc1nc2ccccc2s1)c1cccc(N2C(=O)CCC2=O)c1	-82.1
COc1ccccc1C(=O)Nc1cc2cc(Cl)ccc2oc1=O	-123
SMILES	aSyn 5UTR act
COCCNc1ncnc2c1cnn2-c1ccc(Cl)cc1	-78
COc1ccc(/C=C2\SC(=O)N(CCNC(=O)C3=COCCO3)C2=O)cc1	-129
CCN1CCN(c2ncnc3c2cnn3-c2ccccc2)CC1	-98.1
COc1ccccc1Oc1ccc(-c2cnc3ccccc3n2)cc1[N+](=O)[O-]	-74
CCc1ccccc1NC(=S)N1N=CCC1c1ccccc1 (stereo unspecified)	-71.0
CC(=O)Oc1ccc2occ(-c3ccccc3)c2c1	-136.6
CN=C1S/C(=C\c2ccc(N3CCOCC3)c(F)c2)C(=O)N1C	-76
N#Cc1ccc(-c2ccc(Cl)cc2)nc1SCC(=O)c1cccc(Cl)c1	-81.5
COc1cc(SC)ccc1C(=O)Nc1ccccc1C#N	-192
c1ccc(-c2csc(N3CCSCC3)n2)cc1	-90
Cc1ccc(C(=O)N2CCN3C(=O)c4ccccc4C23c2ccc(Cl)cc2)cc1 (stereo unspecified)	-69
COc1ccc(-c2cc(C(=O)NC3CCCC3)no2)cc1	-121
